This note sets out measurements from PubChem BioAssay (EPA / NIEHS).

Each structure is given as a SMILES string. Results filed as inconclusive are left out. Active and inactive are the calls of the source. How the source made its calls, unless noted: active means hit-call score of the fitted dose curve at least 0.9, where 1 is the maximum; inactive means score below 0.9.

Usually AC50 stands for the concentration giving half of the maximal activity seen.

The nature of test [1]: ATG_PBREM_CIS: Attagene CIS-FACTORIAL HepG2 Assay for human Phenobarbital-responsive Enhancer Module (PBREM) (AID 2282955). The conditions noted are these: HepG2 PBREM cis-reporter, Attagene multiplexed transcription; actives raise or lower the signal. Summed up:
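HepG2 cells transiently transfected with multiple cis-regulated reporter units measure endogenous transcription factor activity; 24 h compound exposure. Reporter mRNA quantified by RT-PCR, fluorescent labelling, HpaI digestion and capillary electrophoresis; bidirectional fit versus DMSO.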

Test [2] deals with Paired box protein Pax-6 (Homo sapiens) (UniProt P26367). Put plainly: ATG_Pax6_CIS: Attagene CIS-FACTORIAL HepG2 Assay for human Paired Box 6 (PAX6) (AID 2282956). Conditions: HepG2 CIS-FACTORIAL PAX6 reporter transcription, RNA readout; actives raise or lower the signal. Summed up:
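Multiplexed cis-reporter HepG2 system; 24 h treatment; reporter mRNA read by RT-PCR/CE fluorescence; bidirectional fit vs DMSO.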

Test [3] in a line: ATG_PXRE_CIS: Attagene CIS-FACTORIAL HepG2 Assay for human Pregnane X Receptor Element (PXRE) (AID 2282957). The conditions noted are these: HepG2 Attagene CIS-FACTORIAL PXRE reporter, mRNA; actives raise or lower the signal. Summed up: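 HepG2 cells transiently transfected with cis-element-driven multiplexed reporter units; after 24 h chemical exposure, reporter mRNA measured by RT-PCR, 6-FAM labelling, HpaI digestion and capillary electrophoresis. Bidirectional fitting relative to DMSO.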

The nature of test [4]: ATG_PPRE_CIS: Attagene CIS-FACTORIAL HepG2 Assay for human Peroxisome Proliferator-activated Response Element (PPRE) (AID 2282958). Conditions: HepG2 PPRE cis-element reporter, Attagene transcription factor profiling; actives raise or lower the signal. Summed up:
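HepG2 cells are transiently transfected with multiplexed cis-promoter reporter units to report endogenous PPAR activity. After 24 h dosing, reporter mRNA is read by RT-PCR and capillary electrophoresis. Fitting is bidirectional against DMSO.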

The nature of test [5]: ATG_RORE_CIS: Attagene CIS-FACTORIAL HepG2 Assay for human RAR-related Orphan Receptor Element (RORE) (AID 2282959). The conditions noted are these: HepG2 Attagene cis-factorial RORE reporter, mRNA; actives raise or lower the signal. Summed up: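 HepG2 cells carrying transiently transfected cis-regulated reporter units; RORE-driven reporter mRNA quantified 24 h post-dosing by RT-PCR, 6-FAM primer extension, HpaI digestion and capillary electrophoresis. Bidirectional fit versus DMSO.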

Test [6] is described as follows: ATG_Sox_CIS: Attagene CIS-FACTORIAL HepG2 Assay for human SRY-box transcription factor (SOX) (AID 2282960). The conditions noted are these: HepG2 Attagene cis-factorial SOX reporter, mRNA; actives raise or lower the signal. The gist of the method:
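HepG2 cells transiently transfected with multiple cis-regulated reporter units, then dosed for 24 h. Reporter mRNA quantified by RT-PCR, fluorescent labelling, HpaI digestion and capillary electrophoresis; bidirectional fit versus DMSO.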

Test [7] concerns the target Transcription factor Sp1 (Homo sapiens) (UniProt P08047). Put plainly: ATG_Sp1_CIS: Attagene CIS-FACTORIAL HepG2 Assay for human Specificity Protein 1 (Sp1) (AID 2282961). The conditions noted are these: HepG2 Sp1 cis-reporter transcription, actives raise or lower the signal. Summed up: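 HepG2 cells transiently transfected with multiplexed cis-regulated reporter constructs, chemical exposure 24 h. Reporter mRNA quantified by RT-PCR with capillary electrophoresis; bidirectional fit relative to DMSO.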

A short description of test [8]: ATG_SREBP_CIS: Attagene CIS-FACTORIAL HepG2 Assay for human Sterol Regulatory Element Binding (SREBP) (AID 2282962). The conditions noted are these: HepG2 Attagene cis-factorial SREBP reporter, mRNA; actives raise or lower the signal. Summed up:
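mRNA induction of transfected cis-promoter reporters in HepG2 cells, 24 h post-dose. Detection: RT-PCR with 6-FAM-labelled products, HpaI digest, capillary electrophoresis. DMSO served as negative control and baseline.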

The target of test [9] is Signal transducer and activator of transcription 3 (Homo sapiens) (UniProt P40763). Put plainly: ATG_STAT3_CIS: Attagene CIS-FACTORIAL HepG2 Assay for human Signal Transducer and Activator of Transcription 3 (STAT3) (AID 2282963). The conditions noted are these: HepG2, Attagene cis-factorial STAT3 reporter transcription; actives raise or lower the signal. The gist of the method:
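HepG2 cells transiently transfected with multiple cis-element-driven reporter units report endogenous transcription factor activity. After 24 h compound exposure, reporter mRNA is measured by RT-PCR, 6-FAM labelling, HpaI digestion and capillary electrophoresis. Fitted bidirectionally versus DMSO.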

The nature of test [10]: ATG_TA_CIS: Attagene CIS-FACTORIAL HepG2 Assay for human TA Basal Promoter (AID 2282964). Conditions: HepG2 Attagene CIS-factorial TA basal promoter reporter; actives raise or lower the signal. Summed up:
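Fluorescence from labelled RT-PCR reporter fragments, separated by capillary electrophoresis, gives the signal. Cells: HepG2 transiently carrying multiple reporter units, 24 h chemical dosing. Gain or loss relative to DMSO.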

Test [11] in a line: ATG_TCF_b_cat_CIS: Attagene CIS-FACTORIAL HepG2 Assay for human T-Cell-Factor with beta-catenin (TCF/b-cat) (AID 2282965). The conditions noted are these: HepG2 TCF/beta-catenin cis-reporter transcription, actives raise or lower the signal. The gist of the method:
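HepG2, transient MRTU transfection, cis-element-driven reporters (endogenous TFs). 24 h compound exposure. Readout: reporter mRNA by RT-PCR + 6-FAM primer extension, HpaI digest, capillary electrophoresis. Gain/loss fit vs DMSO baseline.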

The nature of test [12]: ATG_TAL_CIS: Attagene CIS-FACTORIAL HepG2 Assay for human TAL Basal Promoter (AID 2282966).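 Further: background control endpoint measuring basal TAL promoter reporter mRNA not a specific factor.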 The conditions noted are these: HepG2 Attagene cis-factorial TAL promoter reporter; actives raise or lower the signal. The gist of the method:
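HepG2 cells transiently transfected with multiplexed cis-promoter reporter units, dosed 24 h. Reporter mRNA quantified by RT-PCR, 6-FAM labelling, HpaI digestion and capillary electrophoresis; TAL basal promoter serves as background control, fitted bidirectionally versus DMSO.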

A short description of test [13]: ATG_TGFb_CIS: Attagene CIS-FACTORIAL HepG2 Assay for human Transforming Growth Factor (TGF) (AID 2282967). Conditions: HepG2 Attagene CIS TGFb reporter, mRNA transcription; actives raise or lower the signal. Summed up:
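Bidirectional fitting relative to DMSO gave the endpoint. Underlying data: reporter mRNA from HepG2 cells carrying transiently transfected cis-regulated reporter constructs, harvested 24 h after dosing and analyzed by RT-PCR and capillary electrophoresis.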

In test [14] the target is Estrogen receptor (Homo sapiens) (UniProt P03372). Briefly: ATG_ERa_TRANS: Attagene TRANS-FACTORIAL HepG2 Assay for human Estrogen Receptor alpha (ERa) (AID 2282970; active means hit-call score of the fitted dose curve at least 0.9, where 1 is the maximum). The conditions noted are these: HepG2 Attagene TRANS ERa GAL4 reporter, mRNA. The gist of the method: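 HepG2 cells transiently transfected with multiplexed GAL4-UAS reporter units read out chimeric NR-Gal4 activity. After 24 h compound exposure, reporter mRNA was quantified by RT-PCR, 6-FAM labeling, HpaI digestion and capillary electrophoresis, relative to DMSO.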
Sequence of Estrogen receptor (Homo sapiens) (P03372 whole entry, looked up, the tested form may be a part): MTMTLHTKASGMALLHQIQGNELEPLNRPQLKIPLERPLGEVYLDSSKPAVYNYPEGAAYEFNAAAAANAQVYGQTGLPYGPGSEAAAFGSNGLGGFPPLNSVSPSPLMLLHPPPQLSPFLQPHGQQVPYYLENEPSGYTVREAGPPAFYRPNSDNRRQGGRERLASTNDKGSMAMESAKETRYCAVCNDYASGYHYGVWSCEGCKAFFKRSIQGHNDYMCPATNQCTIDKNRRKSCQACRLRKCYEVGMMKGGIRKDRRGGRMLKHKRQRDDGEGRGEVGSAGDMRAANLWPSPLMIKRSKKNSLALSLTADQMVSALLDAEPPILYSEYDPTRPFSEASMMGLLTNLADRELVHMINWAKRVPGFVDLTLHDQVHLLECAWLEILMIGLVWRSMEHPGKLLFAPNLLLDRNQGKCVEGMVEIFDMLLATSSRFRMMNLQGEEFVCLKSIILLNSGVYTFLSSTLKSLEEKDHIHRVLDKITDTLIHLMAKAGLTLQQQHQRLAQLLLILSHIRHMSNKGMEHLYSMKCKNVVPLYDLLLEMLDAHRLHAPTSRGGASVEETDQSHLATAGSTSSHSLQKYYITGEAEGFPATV

Test [15] has as its target X-box-binding protein 1 (Homo sapiens) (UniProt P17861). Put plainly: ATG_Xbp1_CIS: Attagene CIS-FACTORIAL HepG2 Assay for human X-box Binding Protein 1 (XBP1) (AID 2282972). The conditions noted are these: HepG2 XBP1 cis-element reporter, Attagene multiplex; actives raise or lower the signal. The gist of the method: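 Fluorescence-labelled cDNA fragments from reporter transcripts, separated by capillary electrophoresis, give the signal. Source: HepG2 cells transfected with promoter-driven reporter units, harvested 24 h post-dose. DMSO served as reference for bidirectional curve fitting.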

Test [16] can be described thus: ATG_M_19_TRANS: Attagene TRANS-FACTORIAL HepG2 Assay for M19 Transcription Factor (Internal Marker) (AID 2282974; active means hit-call score of the fitted dose curve at least 0.9, where 1 is the maximum). Conditions: HepG2 Attagene TRANS-FACTORIAL M19 internal marker reporter. Summed up: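 HepG2 transiently transfected with GAL4-UAS multiplex reporter constructs, exposed 24 h; reporter RNA quantified by RT-PCR, 6-FAM labeling, HpaI digestion and capillary electrophoresis; internal background marker fitted upward versus DMSO.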

Test [17] deals with Steroid hormone receptor ERR1 (Homo sapiens) (UniProt P11474). Put plainly: ATG_ERRa_TRANS: Attagene TRANS-FACTORIAL HepG2 Assay for human Estrogen-Related Receptor alpha (ERRa) (AID 2282971; active means hit-call score of the fitted dose curve at least 0.9, where 1 is the maximum). The conditions noted are these: HepG2 Attagene TRANS reporter, ERRa transactivation. The gist of the method:
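HepG2 cells transiently transfected with GAL4-UAS reporter units and chimeric NR-Gal4 constructs; after 24 hour compound incubation, reporter mRNA quantified by RT-PCR, fluorescent labelling and capillary electrophoresis, gain of signal versus DMSO.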

Test [18] in a line: ATG_VDRE_CIS: Attagene CIS-FACTORIAL HepG2 Assay for human Vitamin D Receptor Element (VDRE) (AID 2282968). Conditions: HepG2 VDRE cis-reporter transcription, actives raise or lower the signal. Summed up:
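Transiently transfected HepG2 cells carrying cis-regulated reporter transcription units were exposed for 24 h. Reporter mRNA was measured by RT-PCR with fluorescent labelling and capillary electrophoresis, and fitted in both directions against DMSO.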

Sequence of Paired box protein Pax-6 (Homo sapiens) (P26367 whole entry, looked up): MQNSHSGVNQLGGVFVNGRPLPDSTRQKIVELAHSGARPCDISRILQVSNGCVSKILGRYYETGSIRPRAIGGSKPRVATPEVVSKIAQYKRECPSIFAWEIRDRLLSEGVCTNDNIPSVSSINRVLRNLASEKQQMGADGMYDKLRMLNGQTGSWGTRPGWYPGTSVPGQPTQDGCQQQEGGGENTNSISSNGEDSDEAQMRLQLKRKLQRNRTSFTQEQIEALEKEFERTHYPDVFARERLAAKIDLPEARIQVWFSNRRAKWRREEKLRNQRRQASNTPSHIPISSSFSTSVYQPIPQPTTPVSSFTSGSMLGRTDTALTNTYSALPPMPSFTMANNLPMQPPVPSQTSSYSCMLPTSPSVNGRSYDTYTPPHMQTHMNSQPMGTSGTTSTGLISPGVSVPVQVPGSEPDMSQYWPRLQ
Sequence of X-box-binding protein 1 (Homo sapiens) (P17861 whole entry, looked up, the tested form may be a part): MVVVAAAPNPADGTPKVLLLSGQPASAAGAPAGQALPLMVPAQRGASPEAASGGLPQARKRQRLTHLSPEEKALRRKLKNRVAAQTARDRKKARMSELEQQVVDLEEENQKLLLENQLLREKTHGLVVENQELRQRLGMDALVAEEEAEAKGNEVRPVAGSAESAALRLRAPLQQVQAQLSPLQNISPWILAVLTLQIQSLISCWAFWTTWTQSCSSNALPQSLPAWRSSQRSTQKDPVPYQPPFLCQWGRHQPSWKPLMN
Sequence of Transcription factor Sp1 (Homo sapiens) (P08047 whole entry, looked up): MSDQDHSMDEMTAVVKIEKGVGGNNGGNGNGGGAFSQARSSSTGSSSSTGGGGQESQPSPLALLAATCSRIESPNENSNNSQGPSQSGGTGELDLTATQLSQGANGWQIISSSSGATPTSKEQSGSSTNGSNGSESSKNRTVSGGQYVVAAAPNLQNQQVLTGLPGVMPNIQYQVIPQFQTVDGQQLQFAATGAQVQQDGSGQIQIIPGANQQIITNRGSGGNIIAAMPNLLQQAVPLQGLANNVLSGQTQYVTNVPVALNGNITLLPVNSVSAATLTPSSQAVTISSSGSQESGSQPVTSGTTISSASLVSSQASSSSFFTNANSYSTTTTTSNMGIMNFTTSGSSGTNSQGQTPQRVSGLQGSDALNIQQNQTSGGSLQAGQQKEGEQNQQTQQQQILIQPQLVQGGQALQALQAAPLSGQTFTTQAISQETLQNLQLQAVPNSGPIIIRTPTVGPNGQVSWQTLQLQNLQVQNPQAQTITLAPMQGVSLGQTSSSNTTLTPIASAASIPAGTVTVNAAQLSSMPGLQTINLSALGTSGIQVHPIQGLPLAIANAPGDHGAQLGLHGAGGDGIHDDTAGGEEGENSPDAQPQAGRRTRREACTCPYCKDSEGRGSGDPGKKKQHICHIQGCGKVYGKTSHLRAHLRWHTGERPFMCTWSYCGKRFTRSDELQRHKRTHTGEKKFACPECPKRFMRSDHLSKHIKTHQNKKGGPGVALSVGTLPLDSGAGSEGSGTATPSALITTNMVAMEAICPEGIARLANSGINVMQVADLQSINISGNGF
Sequence of Signal transducer and activator of transcription 3 (Homo sapiens) (P40763 whole entry, looked up): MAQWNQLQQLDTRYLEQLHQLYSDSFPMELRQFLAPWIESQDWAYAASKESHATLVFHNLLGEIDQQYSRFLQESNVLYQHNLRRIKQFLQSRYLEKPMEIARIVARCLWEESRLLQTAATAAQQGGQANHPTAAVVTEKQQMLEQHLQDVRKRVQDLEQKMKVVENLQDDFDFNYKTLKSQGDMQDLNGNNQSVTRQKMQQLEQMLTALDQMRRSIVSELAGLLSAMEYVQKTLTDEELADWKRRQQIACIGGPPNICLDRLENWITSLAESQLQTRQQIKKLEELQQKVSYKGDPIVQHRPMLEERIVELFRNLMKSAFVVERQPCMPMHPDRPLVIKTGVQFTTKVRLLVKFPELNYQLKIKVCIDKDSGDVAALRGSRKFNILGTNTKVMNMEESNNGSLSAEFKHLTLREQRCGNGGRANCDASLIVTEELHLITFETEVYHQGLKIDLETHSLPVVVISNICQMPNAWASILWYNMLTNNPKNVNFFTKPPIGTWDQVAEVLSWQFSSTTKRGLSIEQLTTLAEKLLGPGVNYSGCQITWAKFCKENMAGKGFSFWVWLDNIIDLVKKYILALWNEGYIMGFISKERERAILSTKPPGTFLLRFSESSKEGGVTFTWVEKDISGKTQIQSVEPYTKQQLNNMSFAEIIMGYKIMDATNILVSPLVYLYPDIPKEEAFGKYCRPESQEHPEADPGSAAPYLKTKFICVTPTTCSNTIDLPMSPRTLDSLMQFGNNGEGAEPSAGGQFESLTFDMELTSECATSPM
Sequence of Steroid hormone receptor ERR1 (Homo sapiens) (P11474 whole entry, looked up, the tested form may be a part): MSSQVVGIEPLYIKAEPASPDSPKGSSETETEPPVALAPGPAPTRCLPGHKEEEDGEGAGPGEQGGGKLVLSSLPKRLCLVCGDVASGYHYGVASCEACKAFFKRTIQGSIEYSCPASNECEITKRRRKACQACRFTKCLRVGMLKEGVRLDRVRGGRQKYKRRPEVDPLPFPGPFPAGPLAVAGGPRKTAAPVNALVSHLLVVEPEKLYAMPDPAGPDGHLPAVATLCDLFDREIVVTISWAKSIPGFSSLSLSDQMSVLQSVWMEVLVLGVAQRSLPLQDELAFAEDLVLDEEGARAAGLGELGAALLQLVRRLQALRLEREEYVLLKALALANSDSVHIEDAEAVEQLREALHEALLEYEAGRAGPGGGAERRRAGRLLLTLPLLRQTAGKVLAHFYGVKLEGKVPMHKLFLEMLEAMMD

For `O=c1n(Cl)c(=O)n(Cl)c(=O)n1Cl`, the result in test [1], in [2], in [4], in test [5], in test [6] and in test [7] was inactive. The result in test [8], in test [9], in test [10], in test [11], in test [12] and in [13] was inactive. Also, the compound was classed as inactive in [14], in [15] and in [16]. For the same compound, in test [3], the AC50 is 50 µM (active).

As to `COP(=S)(OC)Oc1ccc([N+](=O)[O-])c(C)c1`, the result in test [1], in test [2], in test [6], in test [7], in [9] and in [10] was inactive. The outcome in test [11], in test [12], in test [13], in test [17] and in test [16] was inactive. The AC50 was 13.5 µM (active) in [3]; 50 µM (active) in [4]; 50 µM (active) in test [5]; 14 µM (active) in [8]; 17.9 µM (active) in test [14]; 50 µM (active) in test [15].

As for `CCN(CC)c1nc(C)cc(OP(=S)(OC)OC)n1`, the result in test [1], in [2], in test [6], in test [7], in test [8] and in [9] was inactive. Further, the result in [10], in [11], in test [12], in [13] and in test [16] was inactive. In addition, the half-maximal activity concentration (AC50) is 3.38 µM (active) in test [3]; 34.1 µM (active) in test [4]; 20 µM (active) in test [5]; 15.5 µM (active) in test [14]; 50 µM (active) in test [15].

On to `O=C(Nc1ccccc1-c1ccc(Cl)cc1)c1cccnc1Cl`, for which the AC50 in test [1] is 17.7 µM (active); in test [3] it was 4.77 µM (active); in [7], 19.8 µM (active); in test [18], 13.7 µM (active). In addition, the compound was classed as inactive in [2], in test [4], in [5], in test [6], in [8] and in test [9]. Besides, the compound was called inactive in [10], in [11], in [12], in test [13], in test [14] and in [17]. The compound was classed as inactive in test [15].
